Inconclusive results are not listed. Where a call stands in place of a potency, no number is given. Calls of active or inactive are those of the source. Unless noted, calls follow the shape of the dose curve; as a rule, active = well fitted curve in the direction sought with a large enough effect in the repeat runs; inconclusive = weak or mixed curves; inactive = no such curve, though single readings can be large; an effect the other way counts as inactive or inconclusive.
Legend:
[1] = qHTS assay to identify small molecule antagonists of the estrogen related receptor (ERR) signaling pathway - cell viability counter screen (AID 1224818); also: series mostly up to about 46 µM
Outline: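 ERR cells, 2,000 per well, compound added after 6 h and incubated 17.5 h at 37 C. Viability read by CellTiter-Fluor fluorescence after a further 30 min at 37 C.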

[2] = qHTS assay to identify small molecule agonists of the estrogen related receptor (ERR) signaling pathway (AID 1224820); also: potency is read from the fitted curve at half-maximal effect
Outline: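 Quantitative HTS of the LOPAC library used NTP ERR reporter cells treated 18 h at 37 C. Signal is luminescence after One-Glo addition and a 30 min room-temperature incubation.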

[3] = test system: estrogen-related receptor alpha (ERRalpha) with PGC-1alpha coactivator, human; experiment: qHTS assay to identify small molecule antagonists of the estrogen related receptor signaling pathway with the pleiotropic PPARgamma coactivator (PGC) (AID 1224821; calls by dose curve; also: nearly all actives have a fitted effect of over 50% in size; also: potency is read from the fitted curve at half-maximal effect)
Outline: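 Quantitative HTS for antagonism: PGC/ERR cells received compounds after 6 h attachment and were incubated 18 h at 37 C, with luminescence (One-Glo) as the endpoint.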

[4] = qHTS assay to identify small molecule antagonists of the estrogen related receptor (ERR) signaling pathway (AID 1224819;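 also: luminescence from an ERR-driven luciferase reporter measured with One-Glo reagent; series mostly up to about 46 µM; nearly all actives have a fitted effect of over 50% in size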)
Outline: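 ERR reporter cell line (NTP) plated at 2,000 cells/well, settled 6 h at 37C/5% CO2, then exposed to LOPAC compounds for 18 h at 37C. One-Glo luciferase luminescence read after 30 min at room temperature.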

[5] = qHTS assay to identify small molecule antagonists of the estrogen related receptor signaling pathway with the pleiotropic PPARgamma coactivator (PGC) cell viability counter screen (AID 1224822; also: series mostly up to about 46 µM)
Outline: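 PGC/ERR cells rested 6 h, then compound-treated 17.5 h at 37 C. CellTiter-Fluor added for 30 min at 37 C, viability measured by fluorescence intensity.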

[6] = qHTS assay to identify small molecule agonists of the estrogen related receptor signaling pathway with the pleiotropic PPARgamma coactivator (PGC) (AID 1224823); also: potency is read from the fitted curve at half-maximal effect
Outline: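 Cell-based luciferase assay in the NTP-supplied PGC/ERR line, 2,000 cells/well; 18 h compound exposure at 37 C, luminescence after One-Glo.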

CC(C)(C)[C@]1(O)CCN2C[C@H]3c4ccccc4CCc4cccc(c43)[C@@H]2C1
Potency [1]: inactive
Potency [2]: inactive
Potency [3]: 17.4 µM (active)

C[C@H](Cc1ccccc1)Nc1ncnc2c1ncn2[C@@H]1O[C@H](CO)C(O)[C@H]1O (some centres undefined)
Potency [1]: inactive
Potency [4]: inactive
Potency [3]: inactive
Potency [5]: inactive
Potency [6]: 10.2 µM (active)

CC(C)[C@H](NC(=O)OCc1ccccc1)C(=O)N[C@H](C=O)Cc1ccccc1
Potency [1]: inactive
Potency [2]: inactive

Fc1ccc2[nH]c(CN3CCN(c4ccccn4)CC3)cc2c1
Potency [1]: inactive
Potency [2]: inactive
Potency [3]: inactive
Potency [5]: inactive
Potency [6]: inactive

N=C(N)SCCN
Potency [1]: inactive
Potency [2]: inactive
Potency [3]: inactive
Potency [5]: inactive
Potency [6]: inactive

COc1ccc(-c2cc(=O)c3c(O)c(OC)c(OC)cc3o2)cc1O
Potency [1]: inactive
Potency [2]: inactive
Potency [3]: inactive
Potency [5]: inactive
Potency [6]: inactive

OC[C@H]1O[C@@H](n2cnc3c(NC4CCCCC4)ncnc32)[C@H](O)[C@@H]1O
Potency [1]: inactive
Potency [2]: inactive
Potency [3]: inactive
Potency [5]: inactive
Potency [6]: 8.74 µM (active)

CN(CCCOc1ccc(Cc2ccccc2)cc1)CCC(=O)O
Potency [1]: inactive
Potency [2]: inactive
Potency [3]: inactive
Potency [5]: inactive
Potency [6]: inactive

Nc1nc(SCc2ccc([N+](=O)[O-])cc2)c2ncn([C@@H]3O[C@H](CO)C(O)[C@H]3O)c2n1 (some centres undefined)
Potency [1]: inactive
Potency [2]: inactive
Potency [3]: inactive
Potency [5]: inactive
Potency [6]: inactive

Nc1nc(OCC2CCCCC2)c2[nH]cnc2n1
Potency [1]: inactive
Potency [2]: inactive
Potency [3]: inactive
Potency [5]: inactive
Potency [6]: inactive

Clc1ccc(N2CCN(Cc3c[nH]c4ncccc34)CC2)cc1
Potency [1]: inactive
Potency [2]: inactive
Potency [3]: inactive
Potency [5]: inactive
Potency [6]: inactive

CN[C@H](CC(=O)O)C(=O)O
Potency [1]: inactive
Potency [2]: inactive
Potency [3]: inactive
Potency [5]: inactive
Potency [6]: inactive

COc1ccccc1N1CCN(CCN2C(=O)CC3(CCCC3)CC2=O)CC1
Potency [1]: inactive
Potency [2]: inactive
Potency [3]: inactive
Potency [5]: inactive
Potency [6]: inactive

CCOC(=O)[C@H](CCc1ccccc1)N[C@@H](C)C(=O)N1[C@H](C(=O)O)C[C@H]2CCCC[C@@H]21
Potency [1]: inactive
Potency [2]: inactive
Potency [3]: inactive
Potency [5]: inactive
Potency [6]: inactive

Nn1nnc2ccccc21
Potency [1]: inactive
Potency [2]: inactive
Potency [3]: inactive
Potency [5]: inactive
Potency [6]: inactive

O=C(O)c1cc(=O)c2ccccc2[nH]1
Potency [1]: inactive
Potency [2]: inactive
Potency [3]: inactive
Potency [5]: inactive
Potency [6]: inactive

CN1CCN(c2nc3cc(C(F)(F)F)ccc3n3cccc23)CC1
Potency [1]: inactive
Potency [2]: inactive
Potency [3]: inactive
Potency [5]: inactive
Potency [6]: inactive

N=C(N)SCCc1cnc[nH]1
Potency [1]: inactive
Potency [2]: inactive
Potency [3]: inactive
Potency [5]: inactive
Potency [6]: inactive

CN1CCC2(CCN3CCc4c(oc5ccccc45)C3C2)N(C)C1=O (centres undefined)
Potency [1]: inactive
Potency [2]: inactive
Potency [3]: inactive
Potency [5]: inactive
Potency [6]: inactive

CC(C)(CO)Cc1cc(C(C)(C)C)c(O)c(C(C)(C)C)c1
Potency [1]: inactive
Potency [2]: inactive
Potency [3]: inactive
Potency [5]: inactive
Potency [6]: inactive

COC(=O)[C@H]1[C@H]2C[C@H]3c4[nH]c5ccccc5c4CCN3C[C@H]2CC[C@@H]1O
Potency [1]: inactive
Potency [2]: inactive
Potency [3]: inactive
Potency [5]: inactive
Potency [6]: inactive

O=C(Nc1nc2ccccc2n1CCN1CCOCC1)c1cccc([N+](=O)[O-])c1
Potency [1]: inactive
Potency [2]: inactive
Potency [3]: inactive
Potency [5]: inactive
Potency [6]: inactive

O=C1NC(c2cccc([N+](=O)[O-])c2)=CCN1c1ccccc1O
Potency [1]: inactive
Potency [2]: inactive
Potency [3]: inactive
Potency [5]: inactive
Potency [6]: inactive

O=C1Cc2c([nH]c3ccc(Br)cc23)-c2ccccc2N1
Potency [1]: inactive
Potency [2]: 2.98 µM (active)
Potency [3]: inactive
Potency [5]: inactive
Potency [6]: 1.23 µM (active)

CCN(CC)CCOC(=O)c1cc(Cl)c(N)cc1OC
Potency [1]: inactive
Potency [2]: inactive
Potency [3]: inactive
Potency [5]: inactive
Potency [6]: inactive

COc1ccc(NC(=O)c2ccc(-c3ccc(-c4noc(C)n4)cc3C)cc2)cc1N1CCN(C)CC1
Potency [1]: inactive
Potency [2]: inactive
Potency [3]: inactive
Potency [5]: inactive

c1ccc(CN2CCC3(CCCc4ccccc43)CC2)cc1
Potency [1]: inactive
Potency [2]: inactive
Potency [3]: inactive
Potency [5]: inactive
Potency [6]: inactive

C[C@@H](N)C1CCC(C(=O)Nc2ccncc2)CC1 (some centres undefined)
Potency [1]: inactive
Potency [2]: inactive
Potency [3]: 14.4 µM (active)
Potency [5]: inactive
Potency [6]: inactive

Cn1c(=O)c2[nH]c(C3CCCC3)nc2n(C)c1=O
Potency [1]: inactive
Potency [2]: inactive
Potency [3]: inactive
Potency [5]: inactive
Potency [6]: inactive

COc1cccc(OC)c1OCCNCC1COc2ccccc2O1 (centres undefined)
Potency [1]: inactive
Potency [2]: inactive
Potency [3]: inactive
Potency [5]: inactive
Potency [6]: inactive
